High-throughput results from PubChem.
Shown are actives, neighbours in structure and some others; about 13% of the full set was active somewhere.
Pf growth 96h: P. falciparum growth inhibition at 96 hours. 320,000 tested, 6.9% active. P. falciparum luciferase reporter growth, 96 h. AID 504834. Potency, µM (series often up to 28.7 µM), inactives show at the highest dose activity change, negative = inhibition, hits mostly inhibitors; further: potency means the concentration at half of the fitted maximal effect
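P. falciparum expressing integrated firefly luciferase grown in erythrocytes (2% hematocrit, 0.05% parasitemia final) with compounds for 96 hours at 37 C, 5% CO2. Growth inhibition read as loss of luminescence after adding luciferase detection reagent.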
HCMV inh: inhibitors of human cytomegalovirus | HFF cells, HCMV-luciferase reporter, 72 h; hits give low values | activity change, negative = inhibition, % at 57.5 µM | 410,000 tested, 4.5% active | AID 1259415; in the data active means activity change below about -60%; inconclusive means no clear call, values can overlap the other calls; inactive means above about -39%
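Two-dose cell screen: HFF monolayers treated with compounds and infected with luciferase-expressing HCMV at 1 PFU/cell, 72 h at 37C, then lysed for luciferase measurement.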
Pf growth 48h: inhibits P. falciparum growth in the first generation, 48 h; P. falciparum luciferase growth in erythrocytes, 48 h; Potency, µM (doses to about 28.7 µM), inactives show top-dose activity change, negative = inhibition, most hits filed as inhibitors; 310,000 tested, 5.9% active; AID 504832; further: potency means the concentration at half of the fitted maximal effect
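Luminescence readout; reporter = integrated firefly luciferase in P. falciparum. RBC culture at 2% hematocrit, 0.1% parasitemia final, 37 C/5% CO2; decreased signal taken as growth inhibition.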
HCV inh: inhibitors of hepatitis C virus infection; 340,000 tested, 3.4% active; Potency, µM (series often up to 41.8 µM), for the others: top-dose activity change, negative = inhibition, usual class: inhibitors; Huh7.5.1 HCVcc-Cre infection, luciferase reporter, 44 h; further: potency means the concentration at half of the fitted maximal effect
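HCVcc-Cre virus at an moi near 0.5 was added right after compound to cells cultured 4 h from seeding (1,000 cells/well). Luciferase activity was determined 44 h later, 15 min after substrate addition at RT.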
* hit, by the source's call; ? = inconclusive; . = not tested or not shown; + = active, no number. Unless noted, the call rests on the fitted dose curve; in most records, active means well fitted inhibition curve with a large enough effect; inconclusive means small, poorly fitted or top-dose-only effect, or another doubt; inactive means no such curve, though single readings can be large or run the other way. On the % scale 0 is the no-effect control and ±100 the full control effect.

SMILES	Pf growth 96h	HCMV inh	Pf growth 48h	HCV inh
CCN(C(=O)Cn1nnc2sc(-c3ccccc3)cc2c1=O)c1cccc(C)c1	.	2	.	.
O=C(Nc1ccc2c(c1)C(=O)OC2)c1ccc(C(F)(F)F)cc1	6%	-12	29%	3%
CC(=O)Nc1ccc(SC[C@H](CC(C)C)N2CCN(CCc3ccccc3)CCC2=O)cc1	7.4µM*	28	9.3µM*	7%
CSCCC(NC(=O)c1ccccc1Br)C(=O)N1CCN(C/C=C/c2ccccc2)CC1 (centres undefined)	.	-83*	.	?
Cc1noc(C)c1-c1ccc2ncnc(NCC3CCCCN3C)c2c1 (centres undefined)	2.3µM*	-2	4.1µM*	.
COc1ccc(CNC(=O)C(Cc2ccccc2)NS(=O)(=O)c2ccc3c(c2)CCN3C(C)=O)cc1 (centres undefined)	.	-13	.	.
COc1ccc(N(CC(=O)NC2CCCC2)C(=O)Cn2nnc(-c3ccc(C)cc3)n2)cc1OC	10µM*	51	?	.
C/C(=N\Nc1ccc(F)cc1F)c1ccc(Br)s1	-10%	-70*	23%	?
C#CCOCCOCCOCCNc1nc(N2CCN(C(=O)Cn3cc(CCCCN)nn3)CC2)nc(N2CCN(C(=O)Cn3cc(CCCN=C(N)N)nn3)CC2)n1	0.83µM*	-31	?	15%
COc1cccc(C(=O)N2CCCC(Nc3ccc(C)c(C)c3)C2)c1 (centres undefined)	?	4	-3%	-8%
CC1(c2ccc3ccccc3c2)NC(=O)N(CC(=O)N2CCN(c3ccccc3O)CC2)C1=O (centres undefined)	?	-22	?	?
COC(=O)c1sccc1S(=O)(=O)N(CC(=O)NCc1ccccc1)c1ccccc1	.	11	.	.
Cc1cccc(OCC(=O)NNc2c3ccccc3nc3ccccc23)c1	3.7µM*	-97*	?	1µM*
O=[N+]([O-])c1ccc(-c2csc3[n+]2CCS3)cc1	9.3µM*	-17	.	?
CCOC(=O)C1CCCN(C(=O)c2c(C)nn(-c3ccc(F)cc3)c2-n2cccc2)C1 (centres undefined)	.	10	.	.
CCOc1ccc(N(C)S(=O)(=O)c2ccc(-c3cc(C)no3)s2)cc1	?	-31	?	10µM*
CCN(CC)c1ccc(NS(=O)(=O)c2ccc(-c3ccc(=O)[nH]n3)o2)c(C)c1	-4%	?	?	-6%
CCN=C1SC(C(=O)Nc2cccc(C(=O)O)c2)CC(=O)N1CC (centres undefined)	13µM*	17	-3%	16%
CC(C)(C)n1nc2c(c1NC(=O)c1cc([N+](=O)[O-])ccc1Cl)CS(=O)(=O)C2	-11%	+	?	1%
O=C(OCCOc1ccccc1)c1cc(S(=O)(=O)N2CCOCC2)c(Cl)cc1Cl	.	-63*	.	.
CCOc1ccc(NC2c3ccccc3C(=O)N2c2ccc(Cl)cn2)cc1 (centres undefined)	-63%	37	32%	-4%
CCC(=O)OCc1cnc(C)c2oc(=O)c(C(=O)Nc3ccc(CC)cc3)cc12	.	0	.	.
COc1cc(OC)c(NC(=O)N2CCC(CN3CCCC3)CC2)cc1Cl	.	-13	.	.
COc1ccc(NC(=O)c2cc(-c3ccccc3F)no2)cc1	.	6	.	.
CN1C[C@@H](NS(=O)(=O)N(C)C)C[C@@H]2c3cccc4c3c(cn4C)C[C@H]21	13µM*	.	-46%	.
SMILES	Pf growth 96h	HCMV inh	Pf growth 48h	HCV inh
CC(=O)N1CCN(c2ccc(NC(=O)c3ccc(Cl)cc3)cc2)CC1	?	-18	-4%	7%
COc1ccc(OC(C)C(=O)N(C)Cc2nc(-c3ccc(OC)cc3)no2)cc1 (centres undefined)	12%	-65*	3%	?
Cc1ccc2onc(CNC(=O)NCc3ccccc3)c2c1	.	7	.	.
COc1cnc(-c2ccccn2)nc1Sc1ccc(F)cc1	1.7µM*	?	4.7µM*	0.56µM*
COc1ccc(S(=O)(=O)NCC(c2ccco2)N2CCN(c3ccc(F)cc3)CC2)cc1C (centres undefined)	.	-25	.	.
CC1=C(c2ccc(C)c(C)c2)S(=O)(=O)N=C1N1CCC(C(=O)N2CCC(C(N)=O)CC2)CC1	.	11	.	.
CCCCC(=O)Nc1nn(CCC)c2nc3ccccc3cc12	?	16	12µM*	?
Cc1ccc(Cl)cc1NC(=O)c1ccc2snnc2c1	.	-31	.	.
Cc1ccc2c(c1)C1CN(C)CCC1N2C(=O)COc1ccccc1F (centres undefined)	12µM*	-8	?	3%
COc1ccc(NC(=O)c2c(-c3ccc(C)cc3)nnc3ccccc23)cc1OC	.	0	.	.
CCOC(=O)CC(NC(=O)CCc1c(C)nc2c(c(C)nn2-c2ccc(C)c(C)c2)c1C)c1ccc(C)cc1 (centres undefined)	.	2	.	.
NC(=O)c1ccsc1NC(=O)CCS(=O)(=O)c1ccc(F)cc1	-2%	-63*	?	?
CCn1c(=O)c2cc(C(=O)NC(C)C)sc2c2ccccc21	?	78	-15%	?
Cc1cccc(N(C)c2nc3ccc(C)cc3n3cnnc23)c1	.	-2	.	.
CC(C)(C)NC(=O)C(OC(=O)Cn1nnc(-c2ccc(F)cc2)n1)c1ccncc1 (centres undefined)	9.3µM*	3	18%	3%
COc1cc(OC)cc(C(=O)NC(=S)NNC(=O)c2cnccn2)c1	?	-89*	-23%	?
O=C(NC1CCCCC1)N(Cc1cc2cc3c(cc2[nH]c1=O)OCCO3)C1CCCCC1	5.9µM*	-80*	.	11µM*
CCCCCNC(=O)c1ccc2c(=O)n(CC3CCCO3)c(=S)[nH]c2c1 (centres undefined)	-23%	3	?	?
O=C(CCC1N=C2c3ccccc3N=C(SCc3ccccc3F)N2C1=O)NCc1ccccc1 (centres undefined)	.	26	.	.
Cc1[nH]c2ccccc2c1/C=N/Nc1ccc(F)cc1F	?	.	?	-6%
COc1ccc(Cl)cc1NC(=O)CN(c1cccc(C)c1C)S(=O)(=O)c1ccccc1	.	-62*	.	.
CC(=O)N(CCP(=O)(c1ccccc1)c1ccccc1)Cc1ccco1	9.3µM*	10	-9%	16%
Cc1ccc(NC(=O)CN(Cc2ccccc2)S(=O)(=O)c2ccc3nc(C)sc3c2)c(C)c1	.	-27	.	.
COc1ccccc1CNC(=O)CN1C(=O)COc2ccc(S(=O)(=O)Nc3ccccc3)cc21	.	-19	.	.
CCOc1ccccc1Nc1nnc(SCC(=O)N2CCCC2)s1	?	141	0%	25µM*
SMILES	Pf growth 96h	HCMV inh	Pf growth 48h	HCV inh
Cc1cc(C)c(NC(=O)CN(C)CC(=O)Nc2cccc(S(=O)(=O)N(C)c3ccccc3)c2)c(C)c1	.	?	.	10µM*
O=S(=O)(c1ccccc1)N1CCN(C(=S)NCCc2ccccc2)CC1	?	-72*	?	-6%
CCCN1CCN(C(=O)Cn2ncc3c4ccccc4n(Cc4cccc(Cl)c4)c3c2=O)CC1	.	-17	.	.
Oc1cccnc1Sc1cccc(C(F)(F)F)c1	.	11	.	23%
O=P(O)(O)OC[C@H]1O[C@](O)(COP(=O)(O)O)[C@@H](O)[C@@H]1O	15%	.	7%	.
CC1=CC(C)(C)N2C(=O)C(=O)c3cc(OC(=O)c4ccco4)cc1c32	92%	-88*	-12%	18%
CCSc1ncc(Cl)c(C(=O)Nc2ccccc2)n1	8.3µM*	-19	3%	-8%
COc1ccc(-c2sc3ccccc3c2C#CCO)cc1	-21%	?	40%	28µM*
